Reference: PubChem BioAssay AID652040 (Broad Institute, 2013)
Potency and affinity values are given separately. Unmarked numbers belong to inactive results.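 The calls were made as follows: active = falling luciferase signal whose fitted half-maximal concentration is at most twice the top tested dose; inconclusive = flat inhibition between 30 and 70% or a poor curve fit; inactive = the rest.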

Experiment: off-target signal loss in HeLa-CEM21 co-culture – HeLa F-luc CTL cells, cherry-picked, counter-screen for HIV-1 Env fusion inhibitor project, dose response (AID 652040);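 also: 0% = median of neutral control wells and -100% = doxycycline 40 µg/mL wells; more negative values mean stronger loss of luciferase signal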
Settings: HeLa-F-luc CTL cells with CEM21, firefly luciferase counterscreen; series mostly up to 35 µM; activity change, negative = inhibition: at the top concentration

For `Cc1ccc(S(=O)(=O)NCC(=O)OCC(=O)NCc2ccc3c(c2)OCO3)cc1`, which “activity change, negative = inhibition” value is on record?
The value was 4.77% [at 16 µM].

For `C=CCOc1c(Br)cc(CNc2ccc(NC(=O)C(C)C)c(OC)c2)cc1OC`, which “activity change, negative = inhibition” value is on record?
The value was 3.89%.

With `CCOC(=O)CN1CCCc2nc(C)c(C)cc21` as the compound, how does the “activity change, negative = inhibition” value read?
Its value is 22.2%.

With `Nc1nonc1C(=O)NCCNCc1c(OCc2ccccc2F)ccc2ccccc12` as the compound, how does the “activity change, negative = inhibition” value read?
The value was 49.9%.

Which “activity change, negative = inhibition” value does the source give for `CC1CCN(S(=O)(=O)c2cc(C(=O)N3CCN(c4ccccc4)CC3)ccc2Br)CC1` here?
The value was 0.151%.

With `c1ccc2c(c1)OCC(CNc1ncnc3nc[nH]c13)O2` (stereo not given) as the compound, how does the “activity change, negative = inhibition” value read?
The value was -6.38%.

For `Cc1cc2ncn(S(=O)(=O)N3CCCCC3)c2cc1C`, which “activity change, negative = inhibition” value is on record?
The value was 3.5%.

For `O=C(CNC(=O)c1cccc(-n2cccc2)c1)Nc1ccccc1Br`, which “activity change, negative = inhibition” value is on record?
The value was 14.5%.

For `CCCCNC(=O)C[C@H]1C[C@@]2(C(=O)OC)C(=C[C@H](C(C)(C)C)O[C@@H]2C)N(Cc2ccc3c(c2)OCO3)C1=O`, which “activity change, negative = inhibition” value is on record?
The value was 10.7%.

For `Cc1ccccc1OCCCCn1cnc2ccccc21`, which “activity change, negative = inhibition” value is on record?
Its value is -0.516% [at 16 µM].

With `CC(Cl)=CCn1c(NCCc2ccccc2)nc2c1c(=O)n(C)c(=O)n2C` as the compound, how does the “activity change, negative = inhibition” value read?
The value was 14.4%.

For `Cc1nc2ccccc2c2oc(C(=O)NCc3ccc4c(c3)OCO4)cc12`, which “activity change, negative = inhibition” value is on record?
Its value is 36%.

With `CCOC(=O)C(C)Oc1cccc2c(=O)n(CC(=O)NCCc3ccc(OC)c(OC)c3)ccc12` (stereo not given) as the compound, how does the “activity change, negative = inhibition” value read?
Its value is 33.2%.

With `COc1ccccc1Oc1ccc(S(=O)(=O)NCc2ccccn2)cc1` as the compound, how does the “activity change, negative = inhibition” value read?
Its value is 16.7%.

With `Nc1ccn([C@@H]2O[C@H](C(=O)NCc3ccc4c(c3)OCO4)[C@@H](O)[C@H]2O)c(=O)n1` as the compound, how does the “activity change, negative = inhibition” value read?
Its value is 25.8%.

Which “activity change, negative = inhibition” value does the source give for `CCc1ccc(-c2nc(CN3CCC(C(=O)NCCc4ccc(OC)c(OC)c4)CC3)c(C)o2)cc1` here?
The value was 83.5%.

With `COc1ccc(N2CCN(C(=O)C3CCC(Cn4c(=S)[nH]c5ccccc5c4=O)CC3)CC2)cc1` (stereo not given) as the compound, how does the “activity change, negative = inhibition” value read?
The value was -0.686%.

With `CCOc1ccc(C(=O)C2CCN(CC(=O)Nc3ccccc3N3CCOCC3)CC2)cc1` as the compound, how does the “activity change, negative = inhibition” value read?
The value was -24.2%.

For `Nc1nonc1C(=O)NCCNCc1cc(Br)ccc1OCc1ccccc1F`, which “activity change, negative = inhibition” value is on record?
Its value is 101%.

With `CCC12CN(S(=O)(=O)c3ccc(C)cc3)CC(CC)(CN(S(=O)(=O)c3ccc(C)cc3)C1)C2=O` as the compound, how does the “activity change, negative = inhibition” value read?
The value was 0.57%.

Which “activity change, negative = inhibition” value does the source give for `COc1cccc(CNc2nc(NCc3ccccc3OC)nc3ccsc23)c1` here?
The value was 10.7%.

With `O=C(Nc1ccc(N2CCN(C(=O)c3ccc(Cl)cc3)CC2)cc1)c1ccc2c(c1)OCCO2` as the compound, how does the “activity change, negative = inhibition” value read?
Its value is -7.41%.

For `COc1ccc(-c2nnc(Nc3nc4c(OC)cccc4s3)o2)cc1`, which “activity change, negative = inhibition” value is on record?
The value was 9.73%.

With `COc1ccc(CCNC(=O)C2CCCN(Cc3nc(-c4cccc(Cl)c4)oc3C)C2)cc1OC` (stereo not given) as the compound, how does the “activity change, negative = inhibition” value read?
The value was 29.1%.

For `CCNC1CCC(Nc2ccnc3cc(Cl)ccc23)CC1` (stereo not given), which “activity change, negative = inhibition” value is on record?
Its value is 62.5%.

Which “activity change, negative = inhibition” value does the source give for `c1coc(CNc2c3c(nc4ccccc24)CCC3)c1` here?
The value was 24.5%.

Which “activity change, negative = inhibition” value does the source give for `Cc1ccc(OCCN2CCN(c3ncnc4sc(C)c(C)c34)CC2)cc1` here?
Its value is -7.38%.

With `CSc1ccc(CN(C)C(=O)c2cccc(S(=O)(=O)N3CCN(Cc4ccccc4)CC3)c2)cc1` as the compound, how does the “activity change, negative = inhibition” value read?
The value was -18.2%.

Which “activity change, negative = inhibition” value does the source give for `CSc1ncccc1C(=O)OCC(=O)Nc1ccc(C)c(S(=O)(=O)N2CCOCC2)c1` here?
Its value is 0.54%.

For `COc1ccc(/C=C/c2nc(S(=O)(=O)c3ccccc3)c(NCCCN(C)C)o2)cc1OC`, which “activity change, negative = inhibition” value is on record?
The value was 15.6% [at 16 µM].

For `Cc1ccc(C(=O)NCc2ccccn2)cc1S(=O)(=O)N1CCCCC1`, which “activity change, negative = inhibition” value is on record?
The value was 34.2%.

For `O=C(CCNC(=O)c1ccc(Br)cc1)NNC(=O)COc1ccccc1F`, which “activity change, negative = inhibition” value is on record?
The value was 32.5%.

With `Cc1ccc2[nH]c3c(N4CCN(Cc5ccccc5)CC4)ncnc3c2c1` as the compound, how does the “activity change, negative = inhibition” value read?
Its value is 7.7%.

Which “activity change, negative = inhibition” value does the source give for `O=C(NCCCc1nc2ccccc2[nH]1)c1ccco1` here?
Its value is 22%.

Which “activity change, negative = inhibition” value does the source give for `CCC(=O)N(C)C(c1ccccc1Cl)c1nnnn1-c1c(C)cccc1C` (stereo not given) here?
Its value is 0.685%.

For `O=C(c1cccc(S(=O)(=O)N2CCN(c3ccccc3)CC2)c1)N1CCCC(C(F)(F)F)C1` (stereo not given), which “activity change, negative = inhibition” value is on record?
Its value is 27.4%.

Which “activity change, negative = inhibition” value does the source give for `COc1ccc(-c2nn(C)c(=O)c3ccccc23)cc1NC(=O)Cn1nc(C)c2ccccc2c1=O` here?
The value was -17%.

For `Cn1cc(S(=O)(=O)N2CCOCC2)cc1C(=O)Nc1cccc(Cl)c1`, which “activity change, negative = inhibition” value is on record?
The value was 4.09%.

For `COc1ccccc1N1CCN(Cc2ccc(O)c3ncccc23)CC1`, which activity change, negative = inhibition is on record?
The activity change, negative = inhibition was 166% [at 8 µM].

Which “activity change, negative = inhibition” value does the source give for `O=C(Nc1ccncc1)c1ccc(Cl)c(S(=O)(=O)N2CCc3ccccc32)c1` here?
The value was 12.5%.
